High-throughput results deposited in PubChem BioAssay by National Center for Advancing Translational Sciences (NCATS).
IL1B secr inh – inflammasome signaling inhibition, IL-1 beta readout; 360,000 tested, 4.7% active; THP-1 LPS/ATP IL-1B secretion, AlphaLISA, 16 h; stronger effect = lower value; activity change, % at 57.5 µM; AID 743279; in the data active = activity change below about -50%; inconclusive = mostly about -30% to -49%
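Secreted IL-1B measured by AlphaLISA bead assay after 16 h compound exposure of THP-1 cells; compounds (final up to 57.5 uM) added 1 h before LPS (250 ng/mL) and ATP (1.25 mM) stimulation; lower signal means less secretion.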
DT40 TDP1 CPT – DT40-hTDP1 cell growth loss with CPT; chicken DT40 Tdp1-/-;hTDP1 cells + 20 nM CPT, ATP luminescence, 48 h; Potency, µM (doses to about 46.2 µM), actives largely listed as inhibitors; 420,000 tested, 12% active; AID 686979; also: nearly all actives have a fitted effect of over 55% in size
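Chicken DT40 Tdp1-/- cells stably complemented with human TDP1 were seeded at 400 cells/well in medium containing 20 nM camptothecin, exposed to pin-transferred compounds, and grown at 37 °C for at least 48 hr. Viability was read as ATP luminescence.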
TDP1 cell noCPT – qHTS for Inhibitors of human tyrosyl-DNA phosphodiesterase 1 (TDP1): qHTS in cells in absence of CPT. 420,000 tested, 15% active. DT40 Tdp1-/- hTDP1 cells, no CPT, ATP luminescence, 48 h. Potency, µM (highest dose often 46.2 µM), actives largely listed as inhibitors. AID 686978, 2013; also: nearly all actives have a fitted effect of over 55% in size
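A cellular qHTS used chicken DT40 cells lacking endogenous Tdp1 but carrying stably transfected human TDP1. Compounds were applied without camptothecin, and cell growth kinetics were judged by ATP-dependent luminescence after ≥48 hr.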
HT1080 IDH1KD tx – kills HT-1080 cells with IDH1 knockdown | HT-1080 IDH1 knockdown viability, ATP luminescence, 48 h | Potency, µM (top dose mostly 46.1 µM), actives largely listed as cytotoxic | 360,000 tested, 2% active | AID 686971
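Luminescent ATP read-out (CellTiter-Glo, 10 min at room temperature) after 48 h compound exposure at 37 °C gave viability of IDH1-knockdown HT-1080 cells. Activity was normalised to DMSO and cell-free wells, then fitted as concentration-response curves.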
HT1080-NT tox – kills 2HG-producing HT-1080-NT fibrosarcoma cells; AID 686970; 360,000 tested, 1.6% active; HT-1080-NT fibrosarcoma viability, CellTiter-Glo ATP luminescence, 48 h; Potency, µM (highest dose often 46.1 µM), actives largely listed as cytotoxic;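 also: NT is the 2HG producing partner of a matched IDH1 knockdown line; nearly all actives have a fitted effect of over 55% in size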
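Read-out is CellTiter-Glo luminescence after 10 minutes at room temperature, following 48 hours' compound treatment of HT-1080-NT cells (750 cells/well, RPMI, 5% FBS, 37 degrees C).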
uPA generation – blocks generation of uPA at the cell surface | cell surface uPA generation assay, qHTS | Potency, µM (titrated, usually from 38.3 µM), hits mostly inhibitors | 330,000 tested, 0.31% active | AID 540303; active = well fitted inhibition curve with a large enough effect; inconclusive = small, poorly fitted or top-dose-only effect; inactive = no such curve, though single readings can be large or run the other way; tested in mouse RAW 264.7 cells; also: nearly all actives have a fitted effect of over 55% in size
Large screens that a line does not name were inactive. An excerpt weighted towards active compounds, which were near 19% of everything screened. Unless noted, calls follow the shape of the dose curve; as a rule, active = well fitted curve in the direction sought with a large enough effect; inconclusive = small, poorly fitted or top-dose-only effect, or another doubt; inactive = no such curve, though single readings can be large; an effect the other way counts as inactive or inconclusive.

CC1CCN(S(=O)(=O)c2ccc3c(c2)c(=O)c(C(=O)NCc2cccs2)cn3C)CC1	DT40 TDP1 CPT inconclusive, TDP1 cell noCPT inconclusive
CNC(=O)c1sccc1SCc1ccc(Cl)cc1Cl	DT40 TDP1 CPT 21µM, TDP1 cell noCPT 18µM
CCc1nc2ccc(C(=O)NCC3CCCCC3)cn2c1N(C)Cc1nccs1	DT40 TDP1 CPT 16.4µM, TDP1 cell noCPT 20.6µM (no result: uPA generation)
COc1ccc(NC(=O)C2CCCN2S(=O)(=O)c2ccc3c(c2)CC(C)N3C(C)=O)cc1OC (configuration not stated)	DT40 TDP1 CPT inconclusive
Cc1cccc(N2CCN(S(=O)(=O)c3ccc4c(c3)NC(=O)C(C)S4)CC2)c1C (configuration not stated)	DT40 TDP1 CPT 21µM, TDP1 cell noCPT inconclusive, HT1080 IDH1KD tx inconclusive, HT1080-NT tox inconclusive
CN1CCN(C(c2cccnc2)c2ccc3cccnc3c2O)CC1 (configuration not stated)	DT40 TDP1 CPT inconclusive, TDP1 cell noCPT 16µM
O=C1C(=O)N(CCN2CCOCC2)C(c2ccccn2)/C1=C(/O)c1ccc(F)cc1 (configuration not stated)	DT40 TDP1 CPT inconclusive, TDP1 cell noCPT 23µM
COc1ccc([C@H]2CC(=O)C=C(c3cc(OC)ccc3OC)C2)cc1	DT40 TDP1 CPT 13µM, TDP1 cell noCPT 14.6µM, HT1080 IDH1KD tx inconclusive, HT1080-NT tox inconclusive, uPA generation inconclusive
CN(C(=O)c1ccccc1C(=O)OCC(=O)Nc1ccccc1)c1ccccc1	none
COc1ccc(N(CC(O)Cn2c3ccccc3c3ccccc32)S(=O)(=O)c2ccccc2)cc1 (configuration not stated)	DT40 TDP1 CPT inconclusive, TDP1 cell noCPT inconclusive, HT1080 IDH1KD tx inconclusive
CC(C)c1ccc(CNc2nc(-c3ccco3)nn2S(=O)(=O)c2ccccc2)cc1	DT40 TDP1 CPT 23µM, TDP1 cell noCPT inconclusive (no result: IL1B secr inh, HT1080 IDH1KD tx, HT1080-NT tox, uPA generation)
CC1=C(C(=O)N(C(C)C)C(C)C)CC(CC(=O)NC(c2ccccc2)c2ccccc2)C(=O)N1CCCN1CCCC1=O (configuration not stated)	none (no result: uPA generation)
OC(c1ccccc1)c1nc2ccccc2s1 (configuration not stated)	DT40 TDP1 CPT 23µM, TDP1 cell noCPT inconclusive
CCCOc1ccc(C(=O)CCCC(=O)c2ccc(OCCC)cc2)cc1	none
CC(C)(C)Nc1nc(SCC(=O)Nc2ccccc2)nc(N2CCOCC2)n1	IL1B secr inh -90, DT40 TDP1 CPT inconclusive, TDP1 cell noCPT 23µM
CC(C)(C)C(=O)OCc1nc(-c2ccc(F)cc2)cs1	none
CCOC(=O)[C@]12CCC=C1N(Cc1ccccc1)C(=O)[C@H](CC(=O)NCc1ccc(OC)c(OC)c1)C2	DT40 TDP1 CPT inconclusive, TDP1 cell noCPT inconclusive (no result: uPA generation)
CC(C)(C)OC(=O)[C@H](Cc1ccccc1)NC(=O)c1[nH]cnc1C(=O)N[C@@H](Cc1ccccc1)C(=O)OCc1ccccc1	DT40 TDP1 CPT 16.4µM, TDP1 cell noCPT 23.1µM
Cc1ccc(F)c(S(=O)(=O)NC(=O)C2(C)CCN2C(=O)Cc2ccccc2)c1 (configuration not stated)	none (no result: uPA generation)
COCC(=O)Nc1cc(C(=O)N2CCN(c3ccccc3)CC2C)c2c(c1)nc(-c1ccncc1)n2C (configuration not stated)	none (no result: IL1B secr inh, HT1080 IDH1KD tx, HT1080-NT tox, uPA generation)
CN(Cc1cccc(Cl)c1Cl)C(=O)c1cc(S(=O)(=O)N2CCOCC2)ccc1F	IL1B secr inh inconclusive, DT40 TDP1 CPT 16µM, TDP1 cell noCPT 21µM
COc1cc(OC)cc(C(=O)NC2CC(C)(C)NC(C)(C)C2)c1	none
CCN(CC)S(=O)(=O)c1ccc(NC(=O)c2ccc(OCC3CCCO3)cc2)cc1 (configuration not stated)	IL1B secr inh inconclusive, DT40 TDP1 CPT 23µM, TDP1 cell noCPT 15µM, HT1080 IDH1KD tx inconclusive, uPA generation inconclusive
CSc1nnc(-c2ccccc2)n1C	none
